The whole screen tested about 360,000 compounds, of which about 11,000 (3.1%) were called active. The sample holds actives, similar compounds and a random draw of the others, so the mix is not that of the screen. Unmarked numbers belong to inactive results. No stated cut-off is given here; in the data, active means activity change below about -30%; inactive means the rest.
On the % scale 0 is the no-effect control and ±100 the full control effect.

Sequence of D(1A) dopamine receptor (Homo sapiens) (P21728 whole entry, looked up): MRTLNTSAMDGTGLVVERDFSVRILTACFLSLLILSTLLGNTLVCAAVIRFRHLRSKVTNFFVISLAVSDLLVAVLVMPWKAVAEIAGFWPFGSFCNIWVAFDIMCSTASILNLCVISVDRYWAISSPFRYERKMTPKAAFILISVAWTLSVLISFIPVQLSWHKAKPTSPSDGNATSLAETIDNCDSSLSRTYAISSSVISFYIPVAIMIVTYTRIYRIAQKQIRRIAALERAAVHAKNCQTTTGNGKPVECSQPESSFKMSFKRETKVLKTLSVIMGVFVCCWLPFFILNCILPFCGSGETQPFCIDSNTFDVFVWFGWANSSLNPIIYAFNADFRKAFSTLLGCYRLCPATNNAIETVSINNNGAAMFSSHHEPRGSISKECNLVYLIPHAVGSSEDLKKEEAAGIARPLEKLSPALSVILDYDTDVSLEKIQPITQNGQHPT

The test addresses D(1A) dopamine receptor (Homo sapiens) (UniProt P21728). Briefly: Antagonist of Human D 1 Dopamine Receptor: qHTS. To be noted: HEK293 TREx D1 cells, calcium flux, dopamine EC80; at 10 µM; hits give low values. A digest of the protocol:
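Allosteric or orthosteric antagonism assessed as attenuation of the calcium response to EC80 dopamine, added 180 s after compound, in induced HEK293 Trex D1 cells loaded with no-wash calcium dye.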
(In qHTS, concentration-response curves come from the screen itself.)
`CCc1nc2ccc(C(=O)N3CCN(c4cc(Cl)ccc4C)CC3)cc2nc1CC`: the activity change, negative = inhibition was 4.25%. Turning to `CCOc1ccccc1Nc1ccc(C(=O)O)cc1[N+](=O)[O-]`, the activity change, negative = inhibition is -11.5%.

With `CC1=Nc2cc(C(=O)N3CCC(C)CC3)ccc2Sc2ccc(Cl)cc21`, the activity change, negative = inhibition is 5.84%.

`CCOc1ccccc1NC(=O)C1CCCN(S(=O)(=O)c2cn(C)cn2)C1` (stereo not given): the activity change, negative = inhibition was -15.7%.

Regarding `COc1ccc(NC(=O)NC(C)c2c(-n3cccc3)sc(C)c2C)cc1OC` (stereo not given), the activity change, negative = inhibition was -6.54%. Consider `CC(=O)Nc1cccc(C(=O)OCC(=O)c2ccc3c(c2)OCO3)c1`, for which the activity change, negative = inhibition is -0.144%. Consider `Cc1ccc(-n2nc(C)c3c(C)cc(=O)n(CC(=O)Nc4ccc(C(C)C)cc4)c32)cc1`, for which the activity change, negative = inhibition was 14.4%.

In the case of `O=S(=O)(Nc1ccc2nc(-c3cccc(Cl)c3)oc2c1)c1ccccc1`, the activity change, negative = inhibition was 2.59%. The figure for `Cc1ccccc1CS(=O)(=O)CC1Nc2ccc(C(=O)NCc3ccc(Cl)cc3)cc2NC1=O` (stereo not given) is -8.08%; for `O=C(O)C1C2C=CC(C2)C1C(=O)N1CCN(CCO)CC1` (stereo not given) it is -46.7% (active). In the case of `COc1cc2c(=O)c(S(=O)(=O)c3ccc(C(C)C)cc3)cn(Cc3ccccc3C)c2cc1OC`, the activity change, negative = inhibition was 22.6%. `CC1CCN(c2c(NCc3ccc(C(=O)NCc4ccccc4)cc3)c(=O)c2=O)CC1`: the activity change, negative = inhibition is -34.3% (active). As to `COc1cccc(CNC(=O)c2ccc3c(Cl)c4c(nc3c2)CCCC4)c1`, the activity change, negative = inhibition is -2.7%. The figure for `O=C1CCCc2c1[nH]c1ccc(Br)cc21` is 12%; for `COc1cccc(N2CCN(S(=O)(=O)c3ccc4c(c3)CCCN4C(C)=O)CC2)c1` it is -35.4% (active); for `CNC(=O)c1sc(Nc2ccc(OCc3ccccc3)cc2)nc1C` it is -6.26%. In the case of `Cn1c(=O)c2sccc2n2c(CCC(=O)NCc3ccccc3Cl)nnc12` it was -4.17%.

Turning to `CCOC(=O)c1c(NC(=O)CSc2cn(CC)c3ccccc23)sc2c1CCC2`, the activity change, negative = inhibition was -30.9% (active). The figure for `Cc1ccc2[nH]cc(CCNC(=O)C3CCCCC3)c2c1` is -23.8%; for `COc1cc(OC)c(OC)cc1/C=C/c1nc2ccccc2c(=O)n1-c1ccc(Br)c(C)c1` it is 0.553%; for `COc1ccccc1Nc1c2c(nc3ccc(NC(=O)/C=C/c4cc(OC)c(OC)c(OC)c4)cc13)CCCC2` it is 3.33%. The figure for `Cc1ccccc1CN1CCC(CNC(=O)c2c(C)oc3ncnc(N4CCCCC4)c23)CC1` is -6.32%; for `N#C/C(=C\c1cccnc1)C(=O)Nc1ccc(SC(F)F)cc1` it is -35.7% (active). For the compound `CN1CCN(C(=O)c2ccc(NS(=O)(=O)c3ccccc3)cc2)CC1`, the activity change, negative = inhibition was -3.19%. In the case of `O=C(NCCc1csc(-c2ccc(C(F)(F)F)cc2)n1)C(=O)Nc1ccc(F)c(Cl)c1` it was -0.398%. In the case of `O=C(NC1CCN(Cc2ccccc2)CC1)c1cc(Br)c(Br)[nH]1`, the activity change, negative = inhibition was -71.3% (active). As for `CCCCN1CC(c2nc3ccccc3n2CCCCOc2ccc(C)cc2C)CC1=O` (stereo not given), the activity change, negative = inhibition is -5.31%.

Consider `COc1ccc(/C(N)=N/OC(=O)CCCc2ccccc2)cc1`, for which the activity change, negative = inhibition was -50.3% (active). For `CCN1CCC(N(Cc2ccc(F)cc2)C(=O)Nc2cc(C)ccc2C)CC1`, the activity change, negative = inhibition is -6.08%. On to `Cc1cccc2c1cnn2C(=O)CCC(=O)NC1CCCCC1`, for which the activity change, negative = inhibition was 11.5%. With `O=C(NCC(c1cccnc1)N1CCc2ccccc21)c1cccc(C(F)(F)F)c1` (stereo not given), the activity change, negative = inhibition was 4.34%. The figure for `Cc1ccc2nc(CNC(=O)c3ccccc3)[nH]c2c1` is 2.33%; for `O=C(COc1ccccc1F)OCc1cc(=O)n2nc(C3CCCCC3)sc2n1` it is 11%. For `CSc1ncccc1C(=O)Nc1ccc(C)cn1`, the activity change, negative = inhibition was 25.9%. As to `CNC(=O)c1[nH]cnc1C(=O)N[C@@H](CC(C)C)C(=O)OC(C)(C)C`, the activity change, negative = inhibition was -1.57%.

As for `S=C(NCC1COc2ccccc2O1)Nc1ccc(Br)cc1` (stereo not given), the activity change, negative = inhibition is -47.7% (active). The figure for `Cc1ccc(Cl)cc1NC(=O)C(C)n1nnc2sc(-c3ccccc3)cc2c1=O` (stereo not given) is -1.65%; for `COc1cc2ccccc2cc1C(=O)Nc1ccc(S(=O)(=O)Nc2cc(C)on2)cc1` it is 7.39%; for `CCCCn1cc(S(=O)(=O)c2ccc(OCC)cc2)c(=O)c2cc(OC)c(OC)cc21` it is 4.22%.

With `Cc1ccc(S(=O)(=O)c2nnn3c2nc(N2CCN(c4ccccc4F)CC2)c2cc(Cl)ccc23)cc1C`, the activity change, negative = inhibition was -0.0376%. In the case of `Cc1ccc(-n2nc(C)c(C(=O)O)c2-n2cccc2)cc1`, the activity change, negative = inhibition is -8.13%. In the case of `CCOc1ccc(CNC(=O)CCc2c(C)nn(-c3ccc(N4CCCCC4)nn3)c2C)cc1` it was -12.9%; in that of `Cn1c(N)c(C(=O)COC(=O)c2cnc(Cl)c(Cl)c2)c(=O)n(C)c1=O`, 12.2%; in that of `Cn1nc(-c2ccccc2)c(-c2ccccc2)c(C(=O)Nc2ccc(S(N)(=O)=O)cc2)c1=O`, -1.5%. For `Cc1oc2ncn(CC(C)C)c(=O)c2c1C(=O)N1CCN(c2ccccc2F)CC1`, the activity change, negative = inhibition is -5.83%.

For `CCS(=O)(=O)N1CCc2cc(C(=O)NCc3ccc(C)cc3)ccc21`, the activity change, negative = inhibition was -4.2%.

Regarding `Cc1ccc2oc(=O)c3cnn(CC(=O)NCc4ccccc4Cl)c3c2c1`, the activity change, negative = inhibition was 1.96%. Turning to `O=C(CN1C(=O)COc2ccccc21)Nc1ccc(F)cc1`, the activity change, negative = inhibition was 4.15%. For `COc1ccc(CCN2C(=O)N(c3cccc(OC)c3)C(=O)C2CC(=O)Nc2ccccc2)cc1` (stereo not given), the activity change, negative = inhibition is -1.1%. As to `COc1ccccc1N1CCN(C(=O)CCS(=O)(=O)c2ccc3c(c2)NC(=O)C(C)S3)CC1` (stereo not given), the activity change, negative = inhibition is 5.52%. As for `O=C(Nc1ccc2c(c1)OCCO2)C1CCCC1`, the activity change, negative = inhibition is -32.7% (active). Take `Cc1ccc(NC2=C(Cl)C(=O)OC2OC(=O)c2ccccc2C)cc1` (stereo not given): the activity change, negative = inhibition was -33.8% (active). `N#Cc1nc(/C=C/c2ccc(F)cc2)oc1NC1CCCCC1`: the activity change, negative = inhibition was -1.82%.

Regarding `COc1ccc(Cl)cc1NC(=O)CCC(=O)c1ccc(C)cc1`, the activity change, negative = inhibition is 0.782%. The figure for `N#Cc1ccc(C(c2nnnn2CCc2ccccc2)N2CCCCCC2)cc1` (stereo not given) is 10.7%. In the case of `Cc1ccc(C)c(N2C(=O)N(Cc3c(F)cccc3Cl)c3ccccc3S2(=O)=O)c1`, the activity change, negative = inhibition was -19.3%. As for `Cc1cccc(NC(=O)Cn2c(C(F)(F)F)nc3ccccc32)c1C`, the activity change, negative = inhibition is -9.8%.

For the compound `O=c1cc(Cn2nnc(-c3ccc(Cl)cc3)n2)nc2sccn12`, the activity change, negative = inhibition was -32.8% (active). The figure for `Cc1cccc(-c2noc(CCC(=O)NC3CCCC3)n2)c1` is -18.1%; for `Cc1ccc2c(=O)c(C(=O)c3ccc(F)cc3)cn(CC(=O)NC3CCCCC3)c2n1` it is -3.19%. On to `CCOc1ccc(C2C(C(=O)Nc3ccc(Cl)cc3)=C(C)Nc3nc(C(F)(F)F)nn32)cc1` (stereo not given), for which the activity change, negative = inhibition is 10.7%. The figure for `O=C(NCCCN1CCN(c2ccc(F)cc2)CC1)Nc1ccc([N+](=O)[O-])cc1` is -54.6% (active). Take `Cc1ccn(CC(=O)N2N=C(C(F)F)CC2(O)C(F)F)n1` (stereo not given): the activity change, negative = inhibition is 3.73%. Consider `Cc1cc(=O)c2cc(C(=O)Nc3cccc(C)c3C)ccc2[nH]1`, for which the activity change, negative = inhibition is -7.41%.

As for `CC1CCCN(c2csc3ccc(F)cc3c2=O)C1` (stereo not given), the activity change, negative = inhibition was -8.32%.

Take `COC(=O)CSc1nnc(NC(=O)CCc2ccccc2)s1`: the activity change, negative = inhibition is 5.96%. Regarding `CCN(CC(=O)NCc1cccs1)C(=O)c1ccc(OC)c(S(=O)(=O)N2CCOCC2)c1`, the activity change, negative = inhibition is 2.75%. The figure for `CC(C)Sc1oc(-c2cccs2)nc1S(=O)(=O)c1ccc(Cl)cc1` is 14.3%; for `Cc1cc(NC(=O)CC(C)C)cc(-c2nc3ncccc3o2)c1O` it is 13.5%; for `O=S(=O)(Nc1cccc2cccnc12)c1cccc2cccnc12` it is -7.95%. Regarding `Cc1cccc(N2CCN(C(=O)CCS(=O)(=O)c3ccc4c(c3)NC(=O)C(C)S4)CC2)c1C` (stereo not given), the activity change, negative = inhibition is -41.4% (active). For the compound `CCOC(=O)c1c(C)[nH]c(C2=NNC(=NC(C)COC)SC2)c1C` (stereo not given), the activity change, negative = inhibition was -30% (active). The figure for `Cc1ccc(C(=O)Cc2nnc(C)s2)cc1` is 7.19%. In the case of `Cc1ccc2nsnc2c1NC(=O)c1ccccc1[N+](=O)[O-]` it was 7.5%. Turning to `O=C(OCc1cc(=O)n2nc(C3CC3)sc2n1)c1ccccc1Cl`, the activity change, negative = inhibition is -4.47%. Take `O=C(COc1ccccc1)Nc1ccc(N2CCN(C(=O)c3cccs3)CC2)cc1`: the activity change, negative = inhibition is -10.9%. Take `C[C@@H](NC(=O)OC(C)(C)C)c1nnc(S(=O)(=O)Cc2ccccc2)o1`: the activity change, negative = inhibition is -33% (active). On to `Cc1ccccc1CSc1nc(-c2ccccc2)nc2c1Cc1c(CO)cnc(C)c1O2`, for which the activity change, negative = inhibition is -5.66%. On to `CC(=O)Oc1cccc(N2C(=O)CC(Nc3ccc(N4CCOCC4)cc3)C2=O)c1` (stereo not given), for which the activity change, negative = inhibition is 9.21%.

`Cc1ccc(NC(=O)C(C)OC(=O)Cc2c[nH]c3ccccc23)cc1S(=O)(=O)N1CCOCC1` (stereo not given): the activity change, negative = inhibition was -47.8% (active).

`NC(=O)C[C@@H]1NC(=O)CNC(=O)c2cc([N+](=O)[O-])cc(I)c2NCCC(C(N)=O)NC1=O` (stereo not given in full): the activity change, negative = inhibition was -30.2% (active). The figure for `Cc1ccc(CCNC(=O)c2nnc(Cc3cccc(F)c3)o2)cc1` is -1.29%; for `COc1ccc(NS(=O)(=O)c2ccc(Oc3c(C#N)cccc3C#N)cc2)cc1` it is -44.8% (active); for `COc1ccc(Nc2ncnc3sc(C)cc23)cc1` it is -13.7%. On to `COc1ccccc1CN1CCC(CNC(=O)c2cnn(-c3ccccc3Cl)c2C2CCN(C(=O)OC(C)(C)C)CC2)CC1`, for which the activity change, negative = inhibition was -9.9%. Regarding `COc1ccc(-c2cn3c(n2)sc2cc(C(=O)Nc4ccc(F)cc4)ccc23)cc1`, the activity change, negative = inhibition is -1.55%. `CC(C)N(Cc1ccccc1)C(=S)Nc1ccc(OC(F)F)cc1`: the activity change, negative = inhibition is -4.75%.

On to `O=S(=O)(c1ccc(Br)cc1)N1CCC(c2nc3ccccc3[nH]2)CC1`, for which the activity change, negative = inhibition is -31.8% (active). The figure for `Cn1c(SCc2ccc(F)cc2)nnc1-c1ccncc1` is 5.13%; for `COc1cc(OC)c(OC)cc1/C=C/c1nc2cc3ccccc3cc2c(=O)n1-c1ccc(F)c(Cl)c1` it is -0.661%.

These data come from PubChem BioAssay AID504652 (National Center for Advancing Translational Sciences (NCATS), 2011).
